Assay results as given in PubChem BioAssay (NCI).
About 79,000 compounds went through this panel and 15% of them were active in at least one assay; those are over-represented in the sample as a whole. Unmarked numbers belong to inactive results. Activity calls are given as the source filed them. Rule as the data show it: active = growth inhibition above about 70%; inactive = the rest.

What was measured:
[1] = NCI Yeast Anticancer Drug Screen. Data for the rad50 strain (AID 155);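 also: 0% = growth of vehicle-only cultures of the same strain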; conditions: S. cerevisiae rad50 strain growth inhibition; at 50.0 µM; active compounds read high
In short: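 Relative growth inhibition (compound vs vehicle) was measured in yeast with a defined repair-gene alteration.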

[2] = NCI Yeast Anticancer Drug Screen. Data for the mec2-1 strain (AID 157); conditions: S. cerevisiae mec2-1 strain, at 50.0 µM, active compounds read high
In short: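 Mutant yeast (mec2-1) grown with compound; growth inhibition relative to vehicle control reported.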

[3] = NCI Yeast Anticancer Drug Screen. Data for the sgs1 mgt1 strain (AID 161);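 also: 0% = growth of cultures given vehicle only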; conditions: S. cerevisiae sgs1 mgt1 strain, at 50.0 µM, active compounds read high
In short: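 This yeast growth screen uses a strain with defined DNA-repair lesions; compound-treated growth is compared with vehicle-treated growth.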

[4] = NCI Yeast Anticancer Drug Screen. Data for the cln2 rad14 strain (AID 165);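 also: 0% = growth equal to vehicle treated cultures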; conditions: S. cerevisiae cln2 rad14 strain, at 50.0 µM, active compounds read high
In short: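 Readout is yeast growth inhibition versus vehicle-treated controls, using a strain with cln2 and rad14 alterations exposed to compound.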

[5] = NCI Yeast Anticancer Drug Screen. Data for the bub3 strain (AID 167); conditions: S. cerevisiae bub3 mutant strain, at 50.0 µM, active compounds read high
In short: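 Screening used yeast with an engineered genetic alteration affecting cell cycle control. Compound-exposed cultures were compared with vehicle cultures, and reduced growth was taken as inhibition.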

[6] = NCI Yeast Anticancer Drug Screen. Data for the mlh1 rad18 strain (AID 175); conditions: S. cerevisiae mlh1 rad18 strain growth inhibition; at 50.0 µM; active compounds read high
In short: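 Genetically defined yeast (DNA repair-deficient) exposed to compounds; growth inhibition determined relative to vehicle.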

SMILES	growth inhibition [1]	growth inhibition [2]	growth inhibition [3]	growth inhibition [4]	growth inhibition [5]	growth inhibition [6]
C[C@]12CCc3nonc3C1CC[C@@H]1C2CC[C@@]2(C)C1CC[C@@H]2O (some centres not stated)	3.65%	-0.65%	-0.4%	-53.1%	-7.55%	-2.1%
COc1ccc2c(c1O)C1=CC(=O)CC[C@]13CCN(C)[C@H]3C2	-14.1%	-38.3%	-14.2%	6.15%	-15.2%	-10.2%
CC1CC(C)(C)[N+](C)(CCC(C(N)=O)(c2ccccc2)c2ccccc2)C1 (configuration not stated)	-8.2%	-5.15%	-7.8%	12.3%	-16.4%	3.05%
N#CC[CH2][Sn]([I])([c]1ccccc1)[c]1ccccc1	98.2% (active)	98.8% (active)	98% (active)	98.5% (active)	98.8% (active)	98.1% (active)
Cc1nc2ccc(Br)cc2c(=O)n1-c1nnc(C(C)(C)C)s1	-10.9%	-40.4%	-23.2%	-5.75%	-20.6%	-12.2%
O=C1CCCN1CC#CCN1CCCC1	-13.8%	-20.9%	16.9%	3.3%	8.55%	6.2%
O=C(O)CP(=S)(S)c1ccccc1 (configuration not stated)	-28.5%	-32.9%	-26.4%	2.4%	-27.8%	-39.5%
NC(Cc1c[nH]c2cc([N+](=O)[O-])ccc12)C(=O)O (configuration not stated)	13.8%	2.15%	-33.9%	-7.45%	-43%	-0.25%
O=C1Nc2ccccc2C12CNCS2 (configuration not stated)	5.7%	4.55%	-8.6%	-23.4%	-12.8%	8.2%
COC12C(COC(N)=O)C3=C(C(=O)C(C)=C(N4CC4)C3=O)N1CC1NC12 (configuration not stated)	87.7% (active)	90.3% (active)	90.9% (active)	86.3% (active)	88.8% (active)	87.2% (active)
NC(=O)CCC(N)C(=O)O.[Cl-].[Cl-].[Cl-].[Cl-].[Pt+2] (configuration not stated)	-1.4%	-3.35%	-9.1%	23.9%	8.1%	13%
CCN(CC)c1cccc(OC(=O)NC)c1	0.55%	-0.25%	-4.6%	-15.8%	3.5%	-10%
CC(C)=C=CP(=O)(O)c1ccccc1	-25.1%	-24.1%	-15.7%	31.9%	-14.3%	4.45%
C=CCc1cc(OC)c2c(c1OC)OCO2	6.3%	8.95%	-0.7%	2.05%	-1.9%	7.05%
CCOP(=O)(Cc1ccc(N)cc1)OCC	-23%	-34%	-21.2%	19.9%	-23.9%	-14.2%
c1ccc(N=PNc2ccccc2)cc1 (configuration not stated)	-4.7%	-6.25%	-9.5%	-51.6%	23%	-13.3%
O=C(O)CCCC(=O)CCCC(=O)O.[Pb]	-20%	-27.3%	-11.7%	-36.1%	2.05%	-4.1%
Nc1cc(S(=O)(=O)F)cc(Cl)c1O	25.2%	-3.55%	14.9%	-61.2%	23.2%	24.6%
Cc1c([As](=O)(O)O)ccc2nc3c(C)c([As](=O)(O)O)ccc3nc12	24.5%	1.25%	15.4%	9.25%	2.4%	21.6%
O=C(O)CNCP(=O)(O)O	-31.4%	-23.1%	-52.1%	-15.1%	-46.8%	-20%
NC(CCC(=O)NC(CSc1ccc([N+](=O)[O-])cc1[N+](=O)[O-])C(=O)NCC(=O)O)C(=O)O (configuration not stated)	0.05%	-4.75%	12.2%	8.7%	3.2%	-11.1%

SMILES	growth inhibition [1]	growth inhibition [2]	growth inhibition [3]	growth inhibition [4]	growth inhibition [5]	growth inhibition [6]
O=CC1(c2ccccc2)CCN(Cc2ccccc2)CC1	38.8%	-16.1%	45.1%	41.3%	38.1%	17.4%
CCOC(OCC)c1ccc(C(F)(F)F)cc1.[C-]#[O+].[C-]#[O+].[C-]#[O+].[Cr]	14.2%	0.8%	25.8%	4.85%	20.4%	26.2%
CC1C(C)(C)P(=O)(Oc2ccc3ccccc3c2)C1(C)C (configuration not stated)	71.6% (active)	55.3%	84% (active)	80.7% (active)	94.4% (active)	56.6%
O=[N+]([O-])c1cccc(P(=O)(O)O)c1	-7.3%	53.5%	3.35%	5.25%	-4.5%	0.85%
O.O.[Cl][Pt+2][Cl].[NH-]CC[NH-]	23.6%	10.7%	-2.15%	41.5%	16%	9.85%
CN(C)c1ccc(C=C2C(=O)NC(=O)NC2=O)cc1	37.9%	-16.4%	19.1%	14.4%	14.8%	9.65%
CN1CN(c2ccccc2)C2(CCN(CCc3cc4ccccc4o3)CC2)C1=O	-30.9%	-10.1%	-12.8%	-28.9%	3.4%	-22.2%
CC12CCC3C(CCC4CC(Cl)CCC43C)C1CCC2=O (configuration not stated)	9.95%	8.5%	6.25%	-59.4%	-6.1%	-5.05%
CCOC(=O)C(CC)(CC)C(=O)OCC	-18.9%	-2.3%	-29.6%	-38%	-12.4%	4%
O=C(c1ccc(Cl)cc1)N1CCOCC1	-4.45%	-15.2%	-7.6%	-29.4%	-53%	-7.95%
O=C1C(Br)=CC2(C=C1Br)CCN=c1c(O)c3c(c(O)c12)=NC=N3	27.3%	15.7%	20.5%	19.1%	12.7%	-9.4%
O=S(=O)(F)c1cccc(Cl)c1C[P+](c1ccccc1)(c1ccccc1)c1ccccc1	25.5%	3%	13.7%	12.7%	25.5%	41.4%
Cc1ccc(NC(=O)N(C)N=O)cc1	-3.5%	5.5%	-4.3%	-11.3%	-6.05%	-4.45%
Cc1cccc(OP(=O)(c2ccccc2)c2ccccc2)c1	15.7%	0.35%	22.6%	-40.6%	3.55%	-15.9%
COc1cc2c(cc1OC)C13CCN4C=C5CCOC6CC(=O)N2C1C6C5CC43 (configuration not stated)	-25.4%	-8.7%	-12.7%	1.75%	-60%	16.8%
COc1ccc2c(c1O)-c1cc(O)cc3c1C(C2)N(CCCl)CC3 (configuration not stated)	63.4%	29.1%	64.6%	15.8%	-10.3%	48.7%
COc1ccc2c3c1OC1C(OC)(OC)CC4(C=C2)CN(C)CCC314 (configuration not stated)	-31%	-22.4%	-20.4%	-11.4%	-23.9%	-11.8%
CC1(C)N=C(N)N=C(N)N1c1ccc(CCCCCCc2ccc(S(=O)(=O)F)cc2)cc1	99.5% (active)	99% (active)	99.5% (active)	99% (active)	99% (active)	99.4% (active)
CC(C)COC(=O)Cc1ccccc1	23.2%	12.6%	13.7%	-30.1%	-0.55%	25.4%
COc1ccc2c(c1OC(C)=O)C1=CC(=O)CCC13CCNC3C2 (configuration not stated)	15.8%	6.7%	-13.9%	27.2%	-28.4%	-24.3%
NC(=O)C(N)C(F)c1ccccc1 (configuration not stated)	-11.4%	2.85%	-16.4%	-13.6%	-11.7%	16.8%
